Measured values from PubChem BioAssay (NCATS).
Records with an inconclusive call do not appear. Activity calls are given as the source filed them. Calls come from the whole dose curve; as a rule, active = well fitted curve in the direction sought with a large enough effect; inconclusive = small, poorly fitted or top-dose-only effect, or another doubt; inactive = no such curve, though single readings can be large; an effect the other way counts as inactive or inconclusive.

How the values were obtained:
[1] = Primary redox qHTS assay for identification of artifact compounds. (AID 1845223)
In short: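 Amplex Red (25 uM) and HRP (250 mU/mL) in HBSS, with compounds for 15 min, then 250 uM DTT for 30 min, room temperature, dark. Fluorescence 525/598 nm read; normalized to DMSO and 10 uM DA3003; Hill fit.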

[2] = Quantitative High-Throughput drug screen in 47 multiple myeloma cell lines against the NCATS MIPE library collection: FR4_PLB cell viability assay (AID 1918924; note: nearly all actives have a fitted effect of over 35% in size)
In short: (§1)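 Primary qHTS used for cherry-picking: cells at 500/well, library compounds for 48 h (37C, 5% CO2), luminescent ATP assay.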

[3] = Quantitative High-Throughput drug screen in 47 multiple myeloma cell lines against the NCATS MIPE library collection: Delta47_JCRB cell viability assay (AID 1918925; note: nearly all actives have a fitted effect of over 45% in size)
In short: as §1

[4] = Quantitative High-Throughput drug screen in 47 multiple myeloma cell lines against the NCATS MIPE library collection: EJM_DSMZ cell viability assay (AID 1918926; note: nearly all actives have a fitted effect of over 30% in size)
In short: as §1

[5] = Quantitative High-Throughput drug screen in 47 multiple myeloma cell lines against the NCATS MIPE library collection: ARP1_JJKsccF8 cell viability assay (AID 1918928; note: nearly all actives have a fitted effect of over 40% in size)
In short: (§2)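 Myeloma cells, 500 per well, were exposed to MIPE 4.0 drugs by pin transfer for 48 h at 37 °C, 5% CO2. Viability was read as ATP luminescence with CellTiter-Glo, normalised to DMSO-only (100%) and medium-only (0%) wells.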

[6] = Quantitative High-Throughput drug screen in 47 multiple myeloma cell lines against the NCATS MIPE library collection: ARD_JJKsccE7 cell viability assay (AID 1918929)
In short: as §1

[7] = Quantitative High-Throughput drug screen in 47 multiple myeloma cell lines against the NCATS MIPE library collection: Karpas620_DSMZ cell viability assay (AID 1918959); note: nearly all actives have a fitted effect of over 30% in size
In short: as §1

[8] = Quantitative High-Throughput drug screen in 47 multiple myeloma cell lines against the NCATS MIPE library collection: KMM1_JCRB cell viability assay (AID 1918960); note: nearly all actives have a fitted effect of over 30% in size
In short: as §2

[9] = Quantitative High-Throughput drug screen in 47 multiple myeloma cell lines against the NCATS MIPE library collection: JIM3_ECACC cell viability assay (AID 1918963; note: nearly all actives have a fitted effect of over 35% in size)
In short: as §1

[10] = Quantitative High-Throughput drug screen in 47 multiple myeloma cell lines against the NCATS MIPE library collection: H1112_PLB cell viability assay (AID 1918967; note: nearly all actives have a fitted effect of over 30% in size)
In short: as §1

[11] = Quantitative High-Throughput drug screen in 47 multiple myeloma cell lines against the NCATS MIPE library collection: Karpas25_ECACC cell viability assay (AID 1918968; note: nearly all actives have a fitted effect of over 35% in size)
In short: as §1

[12] = Quantitative High-Throughput drug screen in 47 multiple myeloma cell lines against the NCATS MIPE library collection: KMS27_JCRB cell viability assay (AID 1918970); note: nearly all actives have a fitted effect of over 30% in size
In short: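 ATP-based viability (CellTiter-Glo luminescence) is measured in cells treated 48 h with approved and investigational drugs at 37 °C. Controls are DMSO-only wells for full viability and media-only wells for none.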

[13] = Quantitative High-Throughput drug screen in 47 multiple myeloma cell lines against the NCATS MIPE library collection: KMS12BM_JCRB cell viability assay (AID 1918971); note: nearly all actives have a fitted effect of over 35% in size
In short: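 Myeloma cells (500 per well) were exposed to MIPE 4.0 compounds by pin transfer and incubated 48 hours at 37C, 5% CO2. Viability was read as ATP by CellTiter-Glo luminescence, normalised to DMSO (100%) and media-only (0%) wells.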

[14] = Quantitative High-Throughput drug screen in 47 multiple myeloma cell lines against the NCATS MIPE library collection: KMS12PE_JCRB cell viability assay (AID 1918972); note: nearly all actives have a fitted effect of over 30% in size
In short: (§3)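 We plated 500 myeloma cells per well, pinned in MIPE 4.0 compounds, and incubated for 48 hours at 37C. ATP was then quantified with CellTiter-Glo, with DMSO and media-only wells defining 100% and 0%.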

[15] = Quantitative High-Throughput drug screen in 47 multiple myeloma cell lines against the NCATS MIPE library collection: AMO1_DSMZ cell viability assay (AID 1918927; note: nearly all actives have a fitted effect of over 30% in size)
In short: as §1

[16] = Quantitative High-Throughput drug screen in 47 multiple myeloma cell lines against the NCATS MIPE library collection: Karpas417_ECACC cell viability assay (AID 1918961); settings: Karpas417 myeloma viability, CellTiter-Glo ATP luminescence, 48 h; viability (% of DMSO): at 45.8 µM (top of the series)
In short: as §3

[17] = Quantitative High-Throughput drug screen in 47 multiple myeloma cell lines against the NCATS MIPE library collection: JIM1_ECACC cell viability assay (AID 1918964)
In short: as §1

[18] = Quantitative High-Throughput drug screen in 47 multiple myeloma cell lines against the NCATS MIPE library collection: INA6_PLB cell viability assay (AID 1918965; note: nearly all actives have a fitted effect of over 55% in size)
In short: as §3

[19] = Quantitative High-Throughput drug screen in 47 multiple myeloma cell lines against the NCATS MIPE library collection: JJN3_DSMZ cell viability assay (AID 1918966; note: nearly all actives have a fitted effect of over 50% in size)
In short: as §1

[20] = Quantitative High-Throughput drug screen in 47 multiple myeloma cell lines against the NCATS MIPE library collection: KHM11_PLB cell viability assay (AID 1918962); note: nearly all actives have a fitted effect of over 35% in size
In short: as §1
Potency is the fitted concentration of half-maximal effect.

Row | SMILES | Potency [1] | Potency [2] | Potency [3] | Potency [4] | Potency [5] | Potency [6] | Potency [7] | Potency [8] | Potency [9] | Potency [10] | Potency [11] | Potency [12] | Potency [13] | Potency [14] | Potency [15] | Potency [16] | Potency [17] | Potency [18] | Potency [19] | Potency [20]
1 | COc1ccc(-n2nc(C(N)=O)c3c2C(=O)N(c2ccc(N4CCCCC4=O)cc2)CC3)cc1 | inactive | inactive | inactive | inactive | inactive | inactive | inactive | inactive | inactive | inactive | inactive | inactive | inactive | inactive | – | – | – | – | – | –
2 | Cc1c(C)n(Cc2ccc(-c3ccccc3C(=O)O)cc2)c2ccc(C(=O)N[C@@H](C)c3ccc([N+](=O)[O-])cc3)cc12 | inactive | inactive | 23500 nM (active) | – | – | – | 93.5 nM (active) | 935 nM (active) | 13200 nM (active) | 18700 nM (active) | 5260 nM (active) | 83.3 nM (active) | – | 118 nM (active) | 118 nM (active) | 18.7 nM (active) | 93.5 nM (active) | 18700 nM (active) | – | –
3 | Cc1cc(CN2CCN(c3c(Br)cnc4nc(-c5ccc(N6CCN(C)CC6)cc5)[nH]c34)CC2)no1 | inactive | 18700 nM (active) | 2640 nM (active) | 6620 nM (active) | – | – | – | inactive | 7430 nM (active) | 10500 nM (active) | 3320 nM (active) | inactive | 18700 nM (active) | – | – | inactive | – | 2640 nM (active) | 10500 nM (active) | –
4 | Cc1coc2c1C(=O)C(=O)c1c-2ccc2c1CCCC2(C)C | 9470 nM (active) | 20900 nM (active) | 8330 nM (active) | – | 16600 nM (active) | – | inactive | – | 6620 nM (active) | 8330 nM (active) | 8330 nM (active) | 166 nM (active) | 5260 nM (active) | – | 20.9 nM (active) | – | inactive | 16600 nM (active) | 11800 nM (active) | 7430 nM (active)
5 | COc1ccc(OC)c(-c2nnc3ccc(-c4ccc(OC)c(O[C@@H]5CCOC5)c4)nn23)c1 | inactive | 11800 nM (active) | 9350 nM (active) | 16600 nM (active) | – | 16600 nM (active) | 8330 nM (active) | 8330 nM (active) | 8330 nM (active) | 13200 nM (active) | 6620 nM (active) | 8330 nM (active) | 10500 nM (active) | 7430 nM (active) | – | 10500 nM (active) | 8330 nM (active) | 5900 nM (active) | – | 7430 nM (active)
6 | O=C(Nc1nc2cccc(-c3ccc(CN4CCS(=O)(=O)CC4)cc3)n2n1)C1CC1 | inactive | 9350 nM (active) | – | 18700 nM (active) | 20900 nM (active) | – | – | 8330 nM (active) | 18700 nM (active) | 23500 nM (active) | 16600 nM (active) | – | 7430 nM (active) | – | 5900 nM (active) | 1660 nM (active) | 5900 nM (active) | 3320 nM (active) | – | 13200 nM (active)
7 | O=C(C=Cc1cccc(S(=O)(=O)Nc2ccccc2)c1)NO | – | 1520 nM (active) | 1710 nM (active) | 6050 nM (active) | 960 nM (active) | 1080 nM (active) | 2410 nM (active) | 1080 nM (active) | 5400 nM (active) | 5400 nM (active) | 1080 nM (active) | 2700 nM (active) | 1910 nM (active) | 1360 nM (active) | 855 nM (active) | 1080 nM (active) | 1710 nM (active) | 762 nM (active) | – | 3820 nM (active)
8 | CC(C)[C@H](C(=O)Nc1ccc(C(=O)NO)cc1)c1ccccc1 | – | 372 nM (active) | 372 nM (active) | 1870 nM (active) | 132 nM (active) | 418 nM (active) | 1050 nM (active) | 662 nM (active) | 1480 nM (active) | 1050 nM (active) | – | 2090 nM (active) | 526 nM (active) | 526 nM (active) | 469 nM (active) | 469 nM (active) | 332 nM (active) | 235 nM (active) | 662 nM (active) | 1320 nM (active)
9 | Cc1ccc(-c2ncn(-c3ccc(Nc4nccc(-c5cccc(N6CCOCC6)c5)n4)cc3)n2)cn1 | – | 132 nM (active) | 105 nM (active) | 187 nM (active) | – | 105 nM (active) | 209 nM (active) | 105 nM (active) | 235 nM (active) | 105 nM (active) | 83.3 nM (active) | 46.9 nM (active) | 83.3 nM (active) | 59 nM (active) | 132 nM (active) | 29.6 nM (active) | 66.2 nM (active) | 66.2 nM (active) | – | 118 nM (active)
10 | Nc1ccn([C@@H]2CS[C@H](CO)O2)c(=O)n1 | – | inactive | 42900 nM (active) | inactive | inactive | inactive | inactive | inactive | inactive | – | – | – | inactive | inactive | inactive | – | – | – | – | –
